Reference: ChEMBL document CHEMBL1157539, “Thousands of chemical starting points for antimalarial lead identification” (Nature, 2010)

Key:
Type in all cases: functional
Plasmodium falciparum [1] = experiment: GSK_TCMDC: Inhibition of Plasmodium falciparum 3D7 in whole red blood cells, using parasite LDH activity as an index of growth. Test compounds present at 2uM
Plasmodium falciparum [2] = experiment: GSK_TCMDC: Inhibition of Plasmodium falciparum Dd2 in whole red blood cells, using parasite LDH activity as an index of growth. Test compounds present at 2uM
HepG2 = experiment: GSK_TCMDC: Percent inhibition of human HepG2 cell line. Test compounds present at 10uM.

Row | Structure (SMILES) | Inhibition (Plasmodium falciparum [1]) | Inhibition (Plasmodium falciparum [2]) | Inhibition (HepG2)
1 | O=C(Nc1ccc(CN2CCOCC2)cc1)c1ccc(-c2cc(Cl)ccc2Cl)o1 | 100% | 13% | 5%
2 | CCc1ccc(NC(=O)c2ccc(CN3CCCN(CC4CCCCC4)CC3)cc2)cc1.O=C(O)C(F)(F)F | 96% | 48% | 48%
3 | O=C(/C=C/c1ccc(Cl)c(Cl)c1)N1CCC(CCCN2CCC(c3c[nH]c4ccccc34)CC2)CC1 | 100% | 45% | 44%
4 | Cc1cccc2nc(-c3cccc(-c4cccc(NC(=O)Nc5ccc(F)c(F)c5F)c4)c3)[nH]c12 | 100% | 99% | 32%
5 | CC(C)N1CCN(CCCNc2c3ccccc3nc3ccccc23)CC1.Cl | 100% | 1% | 29%
6 | Cc1cccc(CN2CCC(CNC(=O)c3cc4c(-c5ccccc5F)nn(C)c4s3)CC2)c1 | 85% | 15% | 18%
7 | C[C@H](Cc1ccc(Oc2ccc(C[C@@H](C)NC[C@H](O)c3cccc(Cl)c3)cc2)cc1)NC[C@H](O)c1cccc(Cl)c1.Cl | 100% | 96% | 99%
8 | COc1ccc2nccc([C@@H](O)CN3CCC(NCCNc4cccc(F)c4)CC3)c2c1.CS(=O)(=O)O | 98% | 73% | 11%
9 | Cc1ccc(NC(=O)Nc2ccc(Cl)cc2)cc1-c1cccc(C(=O)Nc2ccc(F)cc2)c1 | 96% | 52% | 8%
10 | Cc1cc(C)cc(N2C(N)=NC(N)=NC2(C)C)c1.Cl | 93% | 6% | 58%
11 | CCCc1cc(Cc2cnc(N)nc2N)cc2c1OC(C)C2C.Cl (centres undefined) | 98% | 0% | 32%
12 | CCCCc1ccc(S(=O)(=O)Nc2ccc3c(c2)CCN(Cc2c[nH]c4cnccc24)CC3)cc1.O=C(O)C(F)(F)F | 99% | 12% | 41%
13 | FC(F)(F)c1ccc2[nH]c(-c3ccc(-c4cccc(CN5CCN(CCN6CCOCC6)CC5)c4)cc3)nc2c1.O=C(O)C(F)(F)F | 98% | 77% | 47%
14 | CCCNCc1ccc(-c2ccc(CN(CCOC)C(=O)Cc3cccnc3)cc2)nc1.O=C(O)C(F)(F)F | 92% | 13% | 10%
15 | CC1(C)CN(CCC2CCC(NC(=O)/C=C/c3ccc(F)cc3F)CC2)Cc2ccc(C#N)cc21.Cl (centres undefined) | 88% | 77% | 39%
16 | Cl.O=C(/C=C/c1ccc(F)cc1)NC1CCC(CCN2CCCN(c3ccc(C(F)(F)F)cn3)CC2)CC1 (centres undefined) | 97% | 13% | 29%
17 | Nc1nccc2ccc(Oc3ccncc3)cc12 | 91% | 81% | 0%
18 | CC(C)Nc1cc(C(=O)N[C@@H](Cc2ccccc2)[C@H](O)CNC2CCCCC2)cc(N2CCCCS2(=O)=O)c1.O=CO | 98% | 98% | 9%
19 | COc1c(C2CCN(CCCCNC(=O)c3ccc(-c4ccc(NC(=O)C(F)(F)F)cc4)cc3)CC2)ccc2c1CCCC2 | 86% | 33% | 95%
20 | O=C(O)C(F)(F)F.OC1CCCN(Cc2ccc(-c3cccc(-c4nc5ccccc5[nH]4)c3)cc2)C1 (centres undefined) | 86% | 0% | 14%
21 | CCN(CC)CCOc1cc2c(cc1Br)-c1cc(Br)c(OCCN(CC)CC)cc1C2=NO.Cl | 100% | 98% | 99%
22 | COc1ccc2ncc(F)c(CCN3CCC4(CC3)COC(c3cc5c(cn3)OCCO5)=N4)c2n1.O=C(O)C(=O)O | 89% | 83% | 79%
23 | CCCCOC(=O)c1ccc(Nc2cc(C)nc3ccc(OC)cc23)cc1 | 100% | 96% | 4%
24 | COc1cccc(C(=O)Nc2nonc2-c2ccc(OC)c(OC)c2)c1 | 97% | 50% | 7%
25 | Cc1ccc2[nH]c(-c3ccccc3N)cc2c1 | 97% | 8% | 11%
26 | CC(C)(C)CCN1CCC(NC(=O)c2ccc(-c3cccc(C(F)(F)F)c3)s2)CC1.O=C(O)C(F)(F)F | 93% | 88% | 95%
27 | CC(=O)Nc1ccc(OCCCCN(Cc2ccccc2OC(F)(F)F)c2ccc(C(F)(F)F)c(C#N)c2)c(Cl)c1 | 89% | 96% | 11%
28 | N#Cc1cc(C(=O)Nc2ccccc2)c(N)nc1SCC(=O)NC(c1ccccc1)c1cccs1 (centres undefined) | 98% | 100% | 34%
